# Results taken from PubChem BioAssay AID651658 (Broad Institute, 2012).
# Values joined by “and” are separate entries in the source; they are usually repeats but may differ in a detail not shown here. Identical values can stand only once. In all, about 340,000 compounds went through this assay and about 5,100 (1.5%) were called active. This is one part of a sample in which actives are shown more often than they occur.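 Rule for the calls: active = mean Tm shift, scaled 0 neutral to 100 positive control, at about 1.3% or above, every replicate too (limit read from the data); inconclusive = no clear call, values can overlap the other calls; inactive = the rest.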
# Target: Fibroblast growth factor 22 (Homo sapiens) (UniProt Q9HCT0)
# Assay: binders of human FGF22 protein, primary screen, FGF22 synaptogenesis inhibitor project, biophysical, thermal shift, single point (AID 651658)
# Details: recombinant FGF22 thermal shift, SYPRO orange fluorescence; at 9.99 µM; hits give high values; percent of sucrose octasulfate shift, DMSO zero
# Fibroblast growth factor 22 (Homo sapiens), sequence (Q9HCT0 whole entry, looked up): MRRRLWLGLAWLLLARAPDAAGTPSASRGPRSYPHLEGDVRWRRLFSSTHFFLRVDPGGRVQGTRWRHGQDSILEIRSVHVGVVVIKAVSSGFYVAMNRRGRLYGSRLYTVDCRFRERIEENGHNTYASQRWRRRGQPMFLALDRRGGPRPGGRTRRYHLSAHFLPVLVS
row,Compound,"activity (Tm shift, normalised)"
1,C/C(=N/OC(=O)c1ccc(Br)cc1)c1ccc(C)cc1,0.152% (inactive)
2,CCN(C[C@H]1N[C@@](CC)(C(=O)OC)[C@H]2C(=O)N(C)C(=O)[C@@H]12)C(=O)Nc1ccc(F)cc1,-0.067% (inactive)
3,O=C(NCc1cccnc1)C(=O)Nc1nc(-c2ccccc2)cs1,0.205% (inactive)
4,CCC(=O)N1C[C@@H](C)[C@H](OC)CN(C)C(=O)c2ccc(NC(=O)COC)cc2OC[C@@H]1C,0.031% (inactive)
5,O=C(CNC(=O)c1cccnc1)N/N=C/c1cc(Br)c(O)c(Br)c1,0.674% (inactive)
6,COc1cc(C(=O)Nn2c(CC(C)C)nc3ccccc3c2=O)cc(OC)c1OC,0.375% (inactive)
7,CNC[C@H]1Oc2ncc(-c3ccccc3F)cc2C(=O)N([C@H](C)CO)C[C@H]1C,-0.078% (inactive)
8,C[C@@H]1CCCCO[C@H](CN(C)C(=O)NC2CCCCC2)[C@H](C)CN([C@H](C)CO)C(=O)c2cc(NC(=O)c3ccncc3)ccc2O1,0.182% (inactive)
9,CC=Cc1ccc2n(c1=O)C[C@@H]1[C@@H](CO)[C@H](C(=O)N[C@@H](C)c3ccccc3)[C@H]2N1Cc1ccncc1 (mixture of isomers),-0.334% (inactive)
10,COc1ccc(Cn2c(=O)oc3ccccc32)cc1,-0.205% (inactive)
11,COc1ccc(C2c3c(C)nn(-c4ccccc4)c3NC(=O)N2c2ccccc2)cc1 (stereo not drawn),42.9% (active)
12,C[C@H]1CCCCO[C@H](CN(C)CC2CC2)[C@@H](C)CN([C@@H](C)CO)C(=O)c2cc(NC(=O)CCC(F)(F)F)ccc2O1,0.058% (inactive)
13,COc1cccc(-c2ccc([C@@H]3[C@@H](C#N)N(C(=O)c4ccccn4)[C@H]3CO)cc2)c1,-0.024% (inactive)
14,C[C@@H]1CN([C@@H](C)CO)S(=O)(=O)c2ccc(C#C[C@@H](C)O)cc2O[C@@H]1CN(C)C(=O)CN(C)C,-0.212% (inactive)
15,N#Cc1c(NC(=O)CCCl)sc2c1CCCCC2,43% (active)
16,COc1cccc(NC(=O)C[C@@H]2CC[C@H]3[C@@H](COc4ccc(NC(=O)C5CCOCC5)cc4C(=O)N3C)O2)c1,-0.165% (inactive)
17,OCCC1CN(Cc2ccccc2-c2ccco2)CCN1Cc1ccsc1 (stereo not drawn),0.318% (inactive)
18,CC[C@@]1(C(=O)OC)N[C@H](CN(C)C(C)=O)[C@@H]2C(=O)N(C)C(=O)[C@@H]21,43.4% (active)
19,C[C@@H]1CN([C@H](C)CO)C(=O)c2cc(NC(=O)Cn3cnnn3)ccc2O[C@@H]1CN(C)C(=O)Nc1ccc2c(c1)OCO2,0.191% (inactive)
20,O=C(C[C@@H]1CC[C@@H]2[C@H](COC[C@@H](O)CN2Cc2ccccc2)O1)NCCc1ccccc1,-0.247% (inactive)
21,O=C(OCc1ccc(-c2ccccc2)cc1)c1cccc(O)c1,-0.21% (inactive)
22,O=C(C1CCCC1)N1[C@H](CO)[C@@H]2c3ccccc3N(S(=O)(=O)c3ccccc3)C[C@@H]21,0.581% (inactive)
23,CCCC#Cc1cnc2c(c1)C(=O)N([C@@H](C)CO)C[C@@H](C)[C@@H](CN(C)Cc1ccccc1F)O2,-0.354% (inactive)
24,COc1ccc2c3c(n(C)c2c1)[C@@H](CO)N(C(=O)C1CC1)CC31CN(C(=O)C2CCOCC2)C1,-0.006% (inactive)
25,CO[C@H]1CN(C)C(=O)c2cc(NC(=O)Nc3ccccc3F)ccc2OC[C@H](C)N(C)C[C@H]1C,-0.052% (inactive)
26,CCn1c(SCC(=O)N(C)C2CCS(=O)(=O)C2)nnc1-c1cccs1 (stereo not drawn),43.9% (active)

row,Compound,"activity (Tm shift, normalised)"
1,Cc1ccn2c(-c3csc(Nc4ccc(C(=O)O)cc4)n3)c(C)nc2c1,-0.135% (inactive)
2,CCOc1ccc(NC(=O)CC2C(=O)N(c3ccccc3)C(=O)N2CCOC)cc1 (stereo not drawn),-0.014% (inactive)
3,Cc1ccc(C(=O)NNC(=O)c2ccc3c(c2)OCCO3)cc1,-0.233% (inactive)
4,CC(=O)Nc1ccc(S(=O)(=O)N(CCc2ccccc2)CC(=O)N/N=C/c2ccc(C(=O)O)cc2)cc1,1.76% (active)
5,OC[C@@H]1[C@H](c2ccc(Br)cc2)[C@@H]2CN(Cc3ccccn3)CCCCN12,0.488% (inactive)
6,Cc1ccc(NC(=O)CC(=O)Nc2ccc(C)cc2)cc1,43.3% (active)
7,O=C(NCC1CCCCC1)NCC1CCCCC1,0.197% (inactive)
8,COc1ccc2c3c([nH]c2c1)[C@@H](CO)N(C(=O)C1CC1)CC31CCN(Cc2nccs2)CC1,0.119% (inactive)
9,O=C(c1ccc2ccccc2n1)N1CCN(c2ccccc2Cl)CC1,43.4% (active)
10,CCOC(=O)C1(C)NC(c2ccco2)C2C(=O)N(c3ccccc3)C(=O)C21 (stereo not drawn),0.052% (inactive)
11,COc1cccc(S(=O)(=O)N(C)C[C@@H]2Oc3cc(C4=CCCCC4)ccc3S(=O)(=O)N([C@H](C)CO)C[C@H]2C)c1,0.057% (inactive)
12,O=C(CN1C(=O)S/C(=C\c2ccccc2F)C1=O)NCCCn1ccnc1,-0.15% (inactive)
13,C[C@@H]1CN([C@H](C)CO)C(=O)Cc2cc(NC(=O)NC3CCCCC3)ccc2O[C@H]1CN(C)S(C)(=O)=O,-0.091% (inactive) and -0.115% (inactive)
14,Cc1ccnc(NC(=O)CCNS(=O)(=O)c2ccc(C)c(C)c2)c1,-0.078% (inactive)
15,Cc1cc(/C=N/NC(=O)c2cccnc2)c(C)n1CC(C)C,43% (active)
16,COc1ccc2c3c([nH]c2c1)[C@H](CO)N(Cc1ccccc1Cl)CC31CN(C(=O)C2CC2)C1,0.006% (inactive)
17,O=C(NCCNc1ccc([N+](=O)[O-])cc1)c1cccc2c(Br)cccc12,0% (inactive)
18,CCOc1ccc(CN2CCN(CCCc3ccccc3)C(CCO)C2)cc1 (stereo not drawn),-0.164% (inactive)
19,CCC(=O)N1[C@@H](CO)[C@@H](c2ccccc2)C12CN(C(=O)Cc1ccccc1)C2,-0.201% (inactive)
20,Cc1cc(NC(=O)CCC(=O)N(CC(=O)NCC2CCCO2)c2ccccc2)no1 (stereo not drawn),0.811% (inactive)
21,CCc1ccccc1NC(=O)CN1CCN(C(=O)c2cc(C3CC3)nn2-c2ccccc2)CC1,44.1% (active)
22,Cc1noc(C)c1S(=O)(=O)N(C)C[C@@H]1Oc2ccc(NC(=O)Cn3cnnn3)cc2CC(=O)N([C@@H](C)CO)C[C@@H]1C,-0.13% (inactive)
23,CO[C@@H]1CN(C)C(=O)c2cc(NC(=O)CC(F)(F)F)ccc2OC[C@H](C)N(S(=O)(=O)c2cn(C)cn2)C[C@H]1C,-0.268% (inactive)
24,OC(COc1ccccc1)CN1CCN(c2cccc(Cl)c2)CC1 (stereo not drawn),0.055% (inactive)
25,COc1ccc(C(=O)COC(=O)COc2ccc(C)c(C)c2)cc1,0.002% (inactive)
26,CC1CCN(S(=O)(=O)c2ccc3c(c2)n(C)c(=O)n3C)CC1,0.113% (inactive)

row,Compound,"activity (Tm shift, normalised)"
1,O=C(c1cccnc1)N1CCCCN2[C@@H](CO)[C@H](c3ccc(C#Cc4ccccc4)cc3)[C@@H]2C1,-0.469% (inactive)
2,Cc1ccc(S(=O)(=O)NCCC(=O)Nc2ccc(C)c(Cl)c2)cc1C,1.75% (active)
3,O=C(Nc1ccc(F)cc1)N1CCCCN2[C@H](CO)[C@H](c3ccc(-c4ccncc4)cc3)[C@@H]2C1,-0.055% (inactive)
4,COc1ccc(S(=O)(=O)Nc2ccc3c(c2)C(=O)N([C@@H](C)CO)C[C@H](C)[C@@H](CN(C)C(=O)Nc2ccc4c(c2)OCO4)OCCCC[C@@H](C)O3)cc1,0.801% (inactive)
5,CO[C@@H]1CN(C)C(=O)c2cc(NC(=O)c3ccccc3F)ccc2OC[C@H](C)N(C(C)=O)C[C@@H]1C,0.052% (inactive)
6,CN1CCN(/N=C/c2ccc(C#N)cc2)CC1,0.346% (inactive)
7,CSc1ccc(/C=N\NC(=O)CC(=O)NC(C)C)cc1,43.1% (active)
8,O=C(c1cccc([N+](=O)[O-])c1)N1CCN(Cc2ccccc2)CC1,0.006% (inactive)
9,CO[C@H]1CN(C)C(=O)c2cc(NC(=O)C3CCC3)ccc2OC[C@H](C)N(Cc2nccs2)C[C@H]1C,-0.288% (inactive)
10,C/C=C/c1ccc2c(c1)O[C@H](CN(C)C(=O)Cc1ccncc1)[C@@H](C)CN([C@@H](C)CO)S2(=O)=O,-0.034% (inactive)
11,COc1ccc(N2CCN(C(=O)COC(=O)c3cccc(S(=O)(=O)Nc4ccccc4OC)c3)CC2)cc1,-0.159% (inactive)
12,O=C(C[C@H]1CC[C@H]2[C@@H](COC[C@H](O)CN2S(=O)(=O)c2cccc(Cl)c2)O1)Nc1ccccc1,1.27% (active)
13,CCc1ccccc1NC(=O)Cc1cn(C)c2ccccc12,43.6% (active)
14,COc1cc(C=NNC(=O)c2cccnc2)ccc1OC(=O)c1ccccc1F,-0.02% (inactive)
15,Cc1cccc(S(=O)(=O)N2C[C@@H](O)COC[C@H]3O[C@H](CC(=O)N4CCN(C)CC4)CC[C@@H]32)c1,-0.222% (inactive)
16,CC1(Cc2cccc(C#N)c2)C(=O)Nc2ccc(-c3cccc(C(F)(F)F)c3)cc21 (stereo not drawn),0.505% (inactive)
17,C[C@@H]1CN([C@@H](C)CO)S(=O)(=O)c2ccc(-c3ccncc3)cc2O[C@@H]1CN(C)C(=O)Nc1ccc(F)cc1,1.27% (active)
18,CCCNCc1cc(OCC)c(OCC(=O)Nc2ccccc2)cc1Br,44% (active)
19,Cc1cc(C)n(CC(=O)Nc2ccc([N+](=O)[O-])cc2)n1,-0.311% (inactive)
20,C[C@@H]1CN([C@@H](C)CO)C(=O)Cc2cc(NC(=O)Nc3cccc4ccccc34)ccc2O[C@H]1CN(C)CC1CCCCC1,0.094% (inactive)
21,CCS(=O)(=O)N[C@@H]1CC[C@@H](CC(=O)NCC2CC2)O[C@H]1CO,0.034% (inactive)
22,CSc1ccc(CN(C)CC(=O)NCc2ccc(F)cc2)cc1,0.292% (inactive)
23,CC(C)(C)N1C(=O)c2c(C(=O)OCc3ccccc3)[nH]c(-c3ccccc3)c2C1=O,2.17% (active)
24,O=C(C[C@H]1CC[C@H](NC(=O)c2ccc(F)cc2)[C@@H](CO)O1)NCCc1ccncc1,-0.269% (inactive)
25,COc1ccc(/C=C(/NC(=O)c2ccccc2)C(=O)Nc2cccc(C(=O)O)c2)cc1,-0.131% (inactive)
26,O=C(COC(=O)c1ncc(Cl)c(Cl)c1Cl)NC1CCS(=O)(=O)C1 (stereo not drawn),0.023% (inactive)
